# Bioassay records as filed in PubChem.
# The list is not random: actives were taken first. Their share in the collection is about 21%.
# Cycloheximide cs: counter-screen for Shiga toxin inhibitors: cycloheximide protein synthesis inhibition; cell reporter, cycloheximide protein synthesis inhibition counterscreen; max response, %; AID 2314; 300,000 tested, 12% active; in the data active means max response mostly above about 13%, no sharp cut-off; inactive means mostly below about 14%; further: read at 38.3 µM for the half of the compounds with a filed dose; 0% is about no effect
# Pf growth 96h: P. falciparum growth inhibition at 96 hour, primary screen for plastid delayed-death inhibitors; P. falciparum luciferase reporter growth, 96 h; Potency, µM (highest dose often 28.7 µM), inactives show top-dose activity change, negative = inhibition, hits mostly inhibitors; 320,000 tested, 6.9% active; further: potency means the concentration at half of the fitted maximal effect; on the % scale 0 is the no-effect control and ±100 the full control effect
#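 Erythrocytes infected with luciferase-expressing P. falciparum were dispensed at 2% hematocrit and 0.05% parasitemia (final), then incubated with compounds 96 hours at 37 C in 5% CO2. Luminescence after detection reagent addition reported growth.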
# AMA1 RON2 block: disrupts binding of P. falciparum AMA1 to RON2; AlphaScreen AMA1-biotinylated RON2 peptide binding; Potency, µM (series often up to 58.2 µM), for the others: at the top dose activity change, negative = inhibition, actives largely listed as inhibitors; 360,000 tested, 0.2% active; AID 720542;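 further: potency means the concentration at half of the fitted maximal effect; 0% = vehicle wells and -100% = peptide control; nearly all actives have a fitted effect of over 45% in size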
#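 AMA1 (3D7) with his tag at 25 nM final met compounds first, then biotinylated RON2 peptide at 25 nM; detection used donor plus acceptor beads, 10 µg/mL apiece, read by AlphaScreen after 30 min at room temperature.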
# Shiga inhibitor: inhibitors of Shiga toxin in Vero cells. inhibition, % at 38.7 µM. 290,000 tested, 9.2% active. Vero cells, Shiga toxin protein synthesis inhibition reporter; in the data active means inhibition mostly above about 28%, no sharp cut-off; inactive means mostly below about 43%; further: 0% is about no effect
# HCV inhibitor: inhibitors of hepatitis C virus infection. Huh7.5.1 HCVcc-Cre infection, luciferase reporter, 44 h. 340,000 tested, 3.4% active. AID 651820. Potency, µM (doses to about 41.8 µM), for inactives: at the highest dose activity change, negative = inhibition, actives largely listed as inhibitors; further: potency means the concentration at half of the fitted maximal effect; on the % scale 0 is the no-effect control and ±100 the full control effect
#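 After 44 h co-culture of compound, cells and HCVcc-Cre (~0.5 moi), substrate is added for 15 min at room temperature and luciferase measured over 15 sec. Cells were seeded at 1,000/well and pre-cultured 4 h.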
# Pf growth 48h: inhibits P. falciparum growth in the first generation, 48 h | P. falciparum luciferase growth in erythrocytes, 48 h | Potency, µM (series often up to 28.7 µM), inactives show at the top dose activity change, negative = inhibition, usual class: inhibitors | 310,000 tested, 5.9% active | AID 504832; further: potency means the concentration at half of the fitted maximal effect; on the % scale 0 is the no-effect control and ±100 the full control effect
#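 Parasite viability was followed by luminescence of a genomically integrated firefly luciferase. Cultures held 0.1% parasitemia at 2% hematocrit (final), incubated under 5% CO2 at 37 C.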
# * marks the source's active call; other numbers are inactive results; ? = inconclusive; . = not tested or not shown; [ ] = remark or other dose. Unless noted, the call rests on the fitted dose curve; in most records, active means well fitted curve in the direction sought with a large enough effect; inconclusive means small, poorly fitted or top-dose-only effect, or another doubt; inactive means no such curve, though single readings can be large; an effect the other way counts as inactive or inconclusive.
SMILES,Cycloheximide cs,Pf growth 96h,AMA1 RON2 block,Shiga inhibitor,HCV inhibitor,Pf growth 48h
CCN1C(=O)[C@H]2[C@@H](c3ccc(C)cc3)N3C(=O)N(c4ccccc4)C(=O)[C@@]3(C)[C@H]2C1=O,-1.9,6.5%,6.9%,-1.4,22.4%,0.0%
C/C(=N\NC(=O)c1ccn(C)n1)c1ccco1,39.7*,?,-1.2%,85.1*,3.0%,120.8%
CCOC(=O)c1sc(N)c(C(=O)OCC)c1C,51.3*,64.0%,-2.8%,80.8*,-21.0%,65.6%
C[C@H]1CC[C@@]2(O[C@H](CCO)C[C@H](O)[C@H]2O)O1,.,.,6.5%,.,15.7%,.
CC1CN=C(NCc2ccccc2Cl)S1 (stereo unspecified),24.6*,?,9.8%,41.8*,3.4%,?
O=C(Cn1nc(-c2ccccc2)ccc1=O)Nc1ccc(N2CCN(C(=O)c3cccs3)CC2)cc1,0.5,?,?,-8.9,-26.0%,8.4%
CC(=O)Nc1ccc(-c2cc(C(=O)O)c3ccccc3n2)cc1,18.3,18.4%,0.0%,16.4,19.4%,1.6%
C/C(=N/NC(=O)c1cnccn1)c1ccncc1,16.8,-2.4%,45.0%,31.2,17.2%,33.2%
CCn1c(C)c(C(=O)Nc2ccc(OC)cc2)c2cc(OC)ccc21,19.4*,46.7%,-9.2%,27.3,?,58.2%
O=C(Nc1ccc2c(c1)OCO2)c1ccc(Cl)c(S(=O)(=O)N2CCOCC2)c1,15.8*,18.4%,-0.3%,38.9*,?,?
CC(C)c1ccc(C(=O)N2CCCC(c3cc(C(=O)Nc4ccc5c(c4)OCO5)no3)C2)cc1 (stereo unspecified),.,.,2.6%,.,.,.
C=C[C@@]1(C)C[C@H](OC(=O)CSC(C)(C)CNC(=O)[C@@H](N)C(C)C)[C@@]2(C)C(C)CC[C@@]3(CCC(=O)[C@@H]32)[C@H](C)[C@H]1O (stereo partly specified),.,-17.5%,.,.,.,1.07µM*
CC1(C)CN=C(NCc2ccccc2Cl)S1,17.2*,-26.3%,7.7%,55.1*,24.6%,?
CCC(C(=O)NCCc1ccc(OC)cc1OC)n1nc(C)n2c(cc3occc32)c1=O (stereo unspecified),1.0,2.8%,0.0%,-3.8,-23.9%,-27.4%
CN(Cc1ccc(Cl)cc1Cl)C(=O)c1cccc(S(=O)(=O)NCc2ccccc2)c1,.,.,2.2%[11.6 µM],.,-25.0%,.
COc1ccc(/C=C/C(=O)Oc2ccc(/C=N/NC(=O)COc3c(C)cccc3C)cc2)cc1,2.8,?,.,-7.8,10.8%,?
Clc1ccc(COn2nnc3ccccc32)c(Cl)c1,43.6*,.,13.0%,108.6*,10.1%,12.1%
CC1C(=O)N(Cc2ccc(F)cc2)c2ccccc2N1C(=O)c1c(F)cccc1F (stereo unspecified),-2.9,11.7µM*,-3.3%,3.0,?,?
CCOC(=O)c1cnc2c(-c3ccccc3)c(C)nn2c1N,-1.6,?,27.1%,-5.2,?,.
O=C(Nc1ccc(F)cc1)c1ccccc1NC(=O)C1CCCCC1C(=O)O (stereo unspecified),.,.,9.1%,.,-7.9%,.
COc1ccc(CCNC(=O)c2ccc(CS(=O)(=O)c3ccc(Cl)cc3)o2)cc1OC,-0.8,10.4µM*,4.6%,-0.7,12.6µM*,-48.0%
Cc1cc(O)c2c3c(c(=O)oc2c1)CCC(C)C3 (stereo unspecified),5.8,?,8.4%,5.4,8.91µM*,?
CN1/C(=C/C=C(C#N)C#N)C(C)(C)c2ccccc21,6.5,?,-14.3%,-1.1,-0.4%,75.9%
Cc1cc(/N=C/C=C2\N(C)c3ccccc3C2(C)C)n(CCC#N)n1,3.1,13.5%[5.75 µM],-4.2%,19.5,11.2µM*,?
CCc1ccccc1-n1nnnc1SCC(=O)Nc1ccc(N2CCN(C)CC2)cc1,3.4,?,-12.0%,9.3,0.6%,14.7µM*
SMILES,Cycloheximide cs,Pf growth 96h,AMA1 RON2 block,Shiga inhibitor,HCV inhibitor,Pf growth 48h
CC(=O)n1cc(/C=N/NC(=O)c2cccc(O)c2)c2ccccc21,36.0*,?,79.0%,59.3*,9.9%,.
CCN(CC)c1ccc(/C=N/N2CC(=O)NC2=S)cc1,.,3.7µM*,82.2%,.,0.0%,?
CCn1cc(C(=O)N2CCCC(C(=O)c3cccc(C(F)(F)F)c3)C2)cn1 (stereo unspecified),.,.,-11.0%,.,.,.
CC(=O)c1ccc(OCc2cc(C(=O)N(C)C(C)c3ccon3)no2)cc1 (stereo unspecified),.,.,-2.4%,.,.,.
Cc1ccn2cc(-c3cccc(S(=O)(=O)N4CCCC4)c3)nc2c1,18.5*,15.1%,-4.5%,98.0,11.2µM*,8.6%
COc1cc2c(cc1OC)C1=C(C#N)COCN1CC2,-2.7,3.7µM*,0.0%,-11.6,-9.8%,?
COC(=O)N/N=C/c1ccc(-c2ccc(C)c(Cl)c2)o1,16.1*,?,-9.2%,38.4,-1.7%,13.0%
CCOc1ccc2oc(C(=O)NCc3ccccc3CN3CCCC3)c(C)c2c1,.,9.28µM*,-4.6%,.,15.8µM*,9.28µM*
OC(CNCc1ccc(-c2ccccc2)cc1)c1ccccc1 (stereo unspecified),-3.3,0.0%,-2.7%,4.0,-26.6%,?
CC1Cc2cc(S(=O)(=O)N3CCN(c4ccc(Cl)cc4)CC3)ccc2N1C(=O)C1CC1 (stereo unspecified),-2.7,14.7µM*,-3.7%,-3.7,6.31µM*,?
O=C(Oc1c(CN2CCOCC2)cc(Cl)c2cccnc12)c1ccccc1Cl,7.6,1.31µM*,-40.0%,-3.4,?,?
Cc1cccc(NC(=S)N/N=C/c2cccc(O)c2)c1C,19.0*,4.2%,95.9%,22.6,?,1.2%
CC1CC(C)CN(C(=O)Nc2ccccc2F)C1 (stereo unspecified),5.5,13.6%,2.3%,13.2,25.1%,15.1%
COc1ccc(/C=C/C(O)=C2/C(=O)N(C)C3(C)CC2c2ccccc2O3)cc1 (stereo unspecified),-3.3,0.0%,-1.9%,-2.2,-17.0%,13.1µM*
O=C(NCCCCc1ccccc1)NC[C@@H]1CC[C@@H](Cc2ccc(-c3ccccc3)cc2)O1,.,.,2.4%,.,?,.
COc1ccc(C(=O)N2CCN(c3ccc(C)cc3)CC2)cc1OC,-2.0,?,-13.9%,42.2,-7.7%,.
CC(=O)Nc1ccc(/C=C2\Sc3ccccc3C2=O)cc1,4.7,20.0%,17.6%,25.5,-20.3%,11.9%
CCOc1cc(CNc2ccccc2SC)ccc1O,22.7,.,.,-9.0,-4.2%,-9.4%
Cc1nc2ccccn2c1C(=O)CSc1ccccc1,30.5*,?,-21.7%,38.0*,-15.5%,34.3%
Cc1ccc(O)c(-c2cc(-c3ccccc3C)[nH]n2)c1,-1.6,12.3%,53.4%,32.5*,11.2µM*,?
CNc1nnc(-c2cc3ccccc3oc2=O)s1,37.8*,-1.3%,-0.8%,83.2*,-15.7%,44.7%
CCCc1nc2ccccc2c(=O)n1-c1ccc(O)cc1,-4.5,40.9%,10.2%,20.6,14.7%,-10.6%
Cc1ccc(S[C@@H](CCN2CC[C@H](NC(=O)OCc3ccccc3)CCC2=O)c2ccccc2)cc1,0.4,?,-11.8%,-3.7,12.6µM*,3.0%
